The record followed here is PubChem BioAssay (NCATS).

Inconclusive results are not listed. Entries that show only a call come without a potency. Calls of active or inactive are those of the source. The call rests on the fitted dose curve; in most records, active means well fitted curve in the direction sought with a large enough effect; inconclusive means small, poorly fitted or top-dose-only effect, or another doubt; inactive means no such curve, though single readings can be large or run the other way.

Chain of phosphoglycerate mutase (Leishmania major) (Q4Q090 1-553): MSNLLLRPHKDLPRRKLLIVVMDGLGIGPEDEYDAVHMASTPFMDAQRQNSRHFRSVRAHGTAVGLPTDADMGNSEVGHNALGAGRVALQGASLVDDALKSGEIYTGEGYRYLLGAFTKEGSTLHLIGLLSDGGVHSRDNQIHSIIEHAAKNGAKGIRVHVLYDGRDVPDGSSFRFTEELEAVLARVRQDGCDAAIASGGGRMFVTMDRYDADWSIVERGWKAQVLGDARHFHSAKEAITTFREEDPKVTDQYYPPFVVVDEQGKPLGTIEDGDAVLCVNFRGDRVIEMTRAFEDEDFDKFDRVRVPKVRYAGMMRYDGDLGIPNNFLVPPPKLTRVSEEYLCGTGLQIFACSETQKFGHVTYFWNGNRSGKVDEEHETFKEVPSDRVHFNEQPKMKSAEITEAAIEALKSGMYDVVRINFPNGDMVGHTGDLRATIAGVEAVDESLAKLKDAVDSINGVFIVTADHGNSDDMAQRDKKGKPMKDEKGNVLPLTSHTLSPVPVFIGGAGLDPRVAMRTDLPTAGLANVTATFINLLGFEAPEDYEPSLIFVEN

The experiment addresses phosphoglycerate mutase (Leishmania major) (UniProt Q4Q090). In words: qHTS Validation Assay to Find Inhibitors of Phosphoglycerate Mutase (AID 504548). The conditions noted are these: biochemical enzyme activity; Potency: inhibition qHTS; series mostly up to 57.5 µM. From the text: NIH Molecular Libraries Probe Production Network [MLPCN]
NIH Chemical Genomics Center [NCGC]
PI Name: Malcolm Walkinshaw, University of Edinburgh
Several species of the Trypanosomatidae family of parasitic protozoans cause a spectrum of diseases throughout the tropical and subtropical world. Sleeping sickness, caused by two subspecies of Trypanosoma brucei, is endemic to areas of sub-Saharan Africa, while Chagas disease, a manifestation of Trypanosoma cruzi infection, is prevalent throughout Central and South America. In addition, many species of Leishmania are responsible for a range of cutaneous and visceral diseases, causing ulcers, destructive lesions and kalaazar, a lethal infection of the viscera. Collectively, these organisms infect 30 million people worldwide (~500 million live in endemic areas), and account for ~130,000 deaths annually. Given their debilitating and prevalent nature, trypanosomatid parasites impose a heavy medical, economic and social burden on entire populations, primarily in the developing world. The problem is further exacerbated by the fact that existing treatments have progressed little in the past 50 years, and current drugs show high toxicity and poor efficacy.
Blood-stream stages of T. brucei are entirely dependent on glycolysis as a source of ATP, and the tricarboxylic acid cycle and oxidative phosphorylation are both repressed. Glycolysis in axenically cultured T. cruzi, representing the intracellular pathogenic stage, is also essential for these parasites. […] Previous studies have shown that the glycolytic enzyme, phosphoglycerate mutase (PGAM), is a viable target for drugs to kill these parasites. […] Furthermore, the cobalt centers present within PGAM are only found in trypanosomatid and plant PGAMs, and are known to be required for activity, thereby providing an additional target. Moreover, trypanosomatid PGAMs are completely different from the enzyme that performs the same function in humans: the parasite and host enzymes share no structural or even mechanistic features; specificity is therefore unlikely to be an issue.
NCGC Assay Protocol Summary:
Briefly, 3ul of substrate buffer (all columns) are dispensed into Greiner white solid bottom 1536-well assay plates. Compounds are then transferred via Kalypsys pin tool equipped with 1536-pin array (10nl slotted pins, V&P Scientific, San Diego, CA). Following addition of compound, 1ul of Lm PGAM (1.25nM final concentration, columns […]) is added to initiate the reaction; columns 3-4 receive only TEA buffer as negative controls. The plates are then incubated at room temperature for 45 minutes. Kinase-GloPlus reagent is added (2ul) and plates incubated for 10 minutes, before being transferred to a ViewLux high-throughput CCD imager (PerkinElmer) wherein single end-point measurements of luminescence are acquired using a clear filter. All reagents are diluted in an assay buffer consisting of 100 mM TEA (pH 7.6), 5 mM MgCl2 and 0.01% Tween-20.
On to `CC(C)(C)NCC(O)COc1cccc2[nH]c(=O)[nH]c12` (stereo not given), for which the Potency entry is “inactive”.
As for `CCC1(O)CC2CN(CCc3c([nH]c4ccccc34)[C@@](C(=O)OC)(c3cc4c(cc3OC)N(C=O)C3[C@]45CCN4CC=C[C@@](CC)([C@@H](OC(C)=O)[C@]3(O)C(=O)OC)[C@H]45)C2)C1` (stereo not given in full), the Potency result is “inactive”.
On to `C[C@](Cc1ccc(O)c(O)c1)(NN)C(=O)O`, for which the Potency result is “inactive”.
`COc1ccccc1N1CCN(CCCCN2C(=O)c3ccccc3C2=O)CC1`: the Potency entry is “inactive”.
Turning to `C=CCN1CCc2c(cc(O)c(O)c2Cl)C(c2ccccc2)C1` (stereo not given), the Potency entry is “inactive”.
On to `N#Cc1cc([N+](=O)[O-])c2sc(C(N)=O)[n+]([O-])c2c1`, for which the Potency entry is “inactive”.
For the molecule `O=C(O)c1ccccc1Nc1cccc(OCc2ccc3ccccc3n2)c1`, the Potency result was “inactive”.
For the molecule `CCCCCCCCCC[Si](C)(C)CCC(=O)NC(Cc1ccc(C)cc1)c1ccccc1` (stereo not given), the Potency entry is “inactive”.
`N=C(N)SCCc1cnc[nH]1`: the Potency result was “inactive”.
Under `O=C(N[C@@H](Cc1ccccc1)C(=O)CCl)OCc1ccccc1` stands “inactive”.
In the case of `CC[C@H](NC(=O)c1c(C)c(-c2ccccc2)nc2ccccc12)c1ccccc1`, the Potency result is “inactive”.
As to `O=C(O)C1=CCCN(CCON=C(c2ccccc2)c2ccccc2)C1`, the Potency entry is “inactive”.
On to `Clc1nccc2c1ccc1ccccc12`, for which the Potency entry was “inactive”.
With `CCCOC(=O)c1c(-c2ccccc2)nc(CC)c(C(=O)SCC)c1CCC`, the Potency result was “inactive”.
For `O=C(O)CCC(=O)N1CCCC1C(=O)O` (stereo not given), the Potency result was “inactive”.
Turning to `N[C@H](C(=O)O)[C@H](Cc1ccccc1)C(=O)O`, the Potency result was “inactive”.
The entry for `CNCCc1cnc(CCC(c2ccccc2)c2ccccc2)[nH]1` is “inactive”; for `NC1(C(=O)O)CC1` it is “inactive”.
Turning to `COC(=O)C1=C(C)NC(C)=C([N+](=O)[O-])C1c1ccccc1C(F)(F)F` (stereo not given), the Potency result is “inactive”.
`NCCCCN=C(N)N`: the Potency entry is “inactive”.
On to `CC(N)(C(=O)O)c1ccc(C(=O)O)cc1` (stereo not given), for which the Potency entry is “inactive”.
The entry for `O=C(O)[C@H]1NCCC[C@H]1C(=O)O` is “inactive”; for `NC(N)=NC(N)=Nc1cccc(Cl)c1` it is “inactive”.
With `C=C1C[C@@]23CC[C@H]4[C@@](C)(CCC[C@@]4(C)C(=O)O)[C@@H]2CC[C@]1(O)C3`, the Potency entry was “inactive”.
The entry for `CC(C)NCC(O)COc1ccc(CC(N)=O)cc1` (stereo not given) is “inactive”; for `O=[N+]([O-])c1cccc2c(Br)[nH]nc12` it is “inactive”; for `Nc1ccc2c3c(cccc13)C(=O)NC2=O` it is “inactive”.
Under `CN[C@H](CC(=O)O)C(=O)O` stands “inactive”; under `NCC(O)(CS(=O)(=O)O)c1ccc(Cl)cc1` (stereo not given), “inactive”; under `CCCn1c(=O)c2c(ncn2C)n(CCC)c1=O`, “inactive”.
As for `N#Cc1cc2nc(O)c(O)nc2cc1[N+](=O)[O-]`, the Potency result is “inactive”.
On to `CC(C)(C)c1cc(/C=C(\C#N)C(N)=S)cc(C(C)(C)C)c1O`, for which the Potency entry is “inactive”.
On to `[Li+]`, for which the Potency result is “inactive”.
On to `CC[C@@H]1Cc2cc(O)ccc2C2=C1c1ccc(O)cc1C[C@H]2CC`, for which the Potency result was “inactive”.
For the molecule `NCCCCN`, the Potency result is “inactive”.
Under `CCCC(=O)NCCc1c2n(c3ccc(OC)cc13)CCCc1ccccc1-2` stands “inactive”; under `Nc1ncnc2c1ncn2C1CCCO1` (stereo not given), “inactive”; under `c1ccc(CN2CCC3(CCCc4ccccc43)CC2)cc1`, “inactive”.
Under `c1ccc2c(c1)CCC[C@H]2Nc1nc2ccccc2[nH]1` stands “inactive”; under `CCCN(CCc1ccccc1)C1CCc2c(O)cccc2C1` (stereo not given), “inactive”.
